From PubChem BioAssay (NCI)
About 83,000 compounds went through this panel and 20% of them were active in at least one assay; those are over-represented in the sample as a whole.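 Percent growth is the endpoint: 0 to 100 indicates growth inhibition (40 means 60% inhibition), 0 means no net growth, and negative values indicate cell death.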 Unmarked numbers belong to inactive results. Activity calls are given as the source filed them.

These compounds were tested on LOX IMVI melanoma (assay: NCI-60 one-dose screen, 48 h (100 = growth as untreated, 0 = no growth, -100 = all killed)). Settings: 10 µM.
Experimental: Growth inhibition of the LOX IMVI human tumor cell line is measured as a screen for anti-cancer activity. Cells are grown in 96 well plates and exposed to the test compound for 48 hours. Compounds are tested at a single concentration, which is 10^-5 M for most compounds. The reported endpoint is percent growth (GI% or GIPRCNT), where numbers from 0 - 100% represent growth inhibition, and numbers from -100% - 0 represent cell death. For example, a value of 40 represents 60% growth inhibition. A value of 0 means no net growth occurred over the course of the experiment. A value of -40 indicates 40% of cells at the beginning of the experiment died by the end of the experiment. A value of -100 means all cells are dead at the end of the experiment.
NCI-60 Human Tumor Cell Lines Screen was performed using the standard one-dose NCI protocol, which is described in more detail at https://dtp.cancer.gov/discovery_development/nci-60/default.htm.
Compounds with GIPRCNT values below 10 were considered active. Activity score was based on GIPRCNT using the following formula: […]
Score is 0 for GIPRCNT values of 100 or above, 50 for GIPRCNT values of 0, and 100 for GIPRCNT values of -100.
For `CCN(CC)CCCC(C)Nc1ccnc(/C=C/c2ccc(Cl)cc2)c1` (stereo not given), the growth was -71.2% (active).
In the case of `CC(C)(C)n1nc(C2CC2)c(Br)c1NC(=O)c1ccccc1F`, the growth is reported as 99.1%.
For `N#CC(=Nc1cccc(F)c1)C1=C(O)c2ccccc2C1=O`, the growth was 91.1%.
Compound `C=CCc1cc(C(C)=O)cc(OC)c1O` has a growth of 100%.
With `COc1cc(C(=O)N/N=C/c2cccc([N+](=O)[O-])c2)cc(OC)c1OC` the growth was 50.2%.
For `O=P(O)(O)OCC(O)CO` (stereo not given), the growth was 97.9%.
`O/N=C/c1ccc(O)cc1O` gave a growth of 105%.
`C=C1CC/C=C(\C)C(=O)C[C@@H]2[C@@H]1CC2(C)C` showed a growth of 89.7%.
In the case of `CCc1ccc(/C(C#N)=C/C=C/c2ccccc2)cc1`, the growth is reported as 44%.
`Cc1ccc(N)cc1[N+](=O)[O-]` gave a growth of 101%.
Compound `O=C(c1ccc(Cl)cc1)c1ccccc1Cl` has a growth of 96.2%.
`O=C(Nc1cccc(NC(=O)Nc2cc(C(F)(F)F)ccc2Cl)c1)Nc1cc(C(F)(F)F)ccc1Cl` was tested, and the growth was 10.2%.
`C#CCSc1nnnn1-c1ccc(Br)c(C)c1` was tested, and the growth was 97.4%.
In the case of `O=C1c2ccccc2C(=O)c2c1ccc(C(=O)O)c2[N+](=O)[O-]`, the growth is reported as 88.4%.
`COc1ncnc2c1cnn2C` gave a growth of 98%.
In the case of `Clc1ccc(-c2n[nH]c3c2Cc2ccccc2-3)cc1Cl`, the growth is reported as 97.4%.
`O=C1OC[C@H]2[C@H](c3ccc(O)c(O)c3)c3cc(O)c(O)cc3C[C@H]12` was tested, and the growth was 113%.
For `O=[N+]([O-])c1ccc(N=Nc2ccc(O)c3ccccc23)cc1`, the growth was 18.4%.
With `Cc1c(O)cnc2nn(-c3ccccc3)c(=N)n12` the growth was 102%.
With `Nc1ccc(N=Nc2ccc(O)cc2)c(N)n1` the growth was 79.4%.
`CCCCCCCCCCCCCCCCC1CC(=O)OC1=O` (stereo not given) showed a growth of 103%.
`CN(C)c1ccc2oc(=O)c3ccccc3c2c1` was tested, and the growth was 88.8%.
`CC1(O)OC(COc2ccc(Cl)cc2)COC1O` (stereo not given) was tested, and the growth was 98.9%.
Work on `c1cc2cccc3c4cccc5cccc(c(c1)c23)c54` yielded a growth of 97.7%.
For `NC(=S)CN1CCOCC1`, the growth was 104%.
Work on `CC(=O)OC(C(=O)O)c1ccccc1` (stereo not given) yielded a growth of 105%.
`CC1OC(Oc2c(-c3ccc(O)c(O)c3)oc3cc(O)cc(O)c3c2=O)C(O)C(O)C1O` (stereo not given) was tested, and the growth was 97.1%.
For `O=C(O)CSCSCC(=O)O`, the growth was 97.3%.
Work on `Cc1ccc(C(O)C2CC2)cc1` (stereo not given) yielded a growth of 100%.
With `S=c1[nH]ccn1-c1ccccc1Cl` the growth was 100%.
In the case of `CC1SC(N)=NC1=O` (stereo not given), the growth is reported as 104%.
Work on `COc1nc(N)nc2c1ncn2C1OC(CO)CC1O` (stereo not given) yielded a growth of 107%.
`CC(=O)/C(Cc1ccccc1)=N/O` was tested, and the growth was 94.2%.
`NCCCN` gave a growth of 112%.
Work on `OC1OC(COC(c2ccccc2)(c2ccccc2)c2ccccc2)C(O)C(O)C1O` (stereo not given) yielded a growth of 93.6%.
Compound `CC1(O)CCCCC1O` (stereo not given) has a growth of 106%.
With `CC1(C(=O)O)NC(C(=O)O)Cc2c1[nH]c1ccccc21` (stereo not given) the growth was 101%.
Work on `O=S(=O)(O)c1ccc(O)c2ccccc12` yielded a growth of 92.7%.
For `O=[N+]([O-])c1ccc(N=Nc2ccccc2)cc1`, the growth was 92%.
For `COc1ccc(/C(C#N)=C2C=C/C(=N/O)c3ccccc3\2)cc1`, the growth was 9.34% (active).
